Potency data for 31 compounds are collected here from PubChem BioAssay AID651605 (National Center for Advancing Translational Sciences (NCATS), 2012).

Molecules are shown by their SMILES. Where “and” joins values, the source holds several entries; their conditions need not be identical. Identical values can stand only once. Inconclusive results are not listed. Calls of active or inactive are those of the source. The call rests on the fitted dose curve; in most records, active means well fitted inhibition curve with a large enough effect; inconclusive means small, poorly fitted or top-dose-only effect; inactive means flat fitted curve, though single readings scatter.

Ubiquitin carboxyl-terminal hydrolase 1 (Homo sapiens), sequence (O94782 whole entry, looked up): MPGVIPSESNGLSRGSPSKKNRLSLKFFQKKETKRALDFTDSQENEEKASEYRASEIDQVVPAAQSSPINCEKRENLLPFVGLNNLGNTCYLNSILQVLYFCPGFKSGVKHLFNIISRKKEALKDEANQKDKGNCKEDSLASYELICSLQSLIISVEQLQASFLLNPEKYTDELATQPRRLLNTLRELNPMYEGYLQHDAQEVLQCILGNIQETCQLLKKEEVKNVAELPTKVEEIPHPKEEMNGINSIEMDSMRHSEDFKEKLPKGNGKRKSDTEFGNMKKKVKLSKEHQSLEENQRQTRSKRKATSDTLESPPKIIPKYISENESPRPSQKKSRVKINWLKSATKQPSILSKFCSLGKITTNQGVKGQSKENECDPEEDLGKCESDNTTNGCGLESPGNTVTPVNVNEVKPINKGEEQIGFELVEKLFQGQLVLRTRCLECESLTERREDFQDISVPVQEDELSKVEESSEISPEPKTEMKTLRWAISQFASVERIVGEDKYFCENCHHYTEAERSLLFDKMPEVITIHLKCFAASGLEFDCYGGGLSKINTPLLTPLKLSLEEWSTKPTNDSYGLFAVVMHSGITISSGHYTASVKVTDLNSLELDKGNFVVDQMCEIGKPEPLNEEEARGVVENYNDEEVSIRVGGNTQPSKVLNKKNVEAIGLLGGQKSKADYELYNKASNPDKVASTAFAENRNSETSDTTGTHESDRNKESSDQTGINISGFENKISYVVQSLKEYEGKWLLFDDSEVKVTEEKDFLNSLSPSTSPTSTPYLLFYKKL

This experiment concerns the target Ubiquitin carboxyl-terminal hydrolase 1 (Homo sapiens) (UniProt O94782). As to the kind of experiment: Inhibitors of USP1/UAF1: SAR in Primary Assay. The note with it: Recombinant USP1/UAF1, Ub-Rhodamine cleavage fluorescence; series mostly up to 57.1 µM. The source says: Deubiquitinating enzymes (DUBs) are a class of enzymes that can cleave isopeptide bond formed between the C-terminal carboxylate of ubiquitin and a lysine side-chain amino group on the target protein. Among them, ubiquitin specific proteases (USPs) constitute the largest DUB family. Human USPs are emerging as promising targets for pharmacological intervention because of their connection to a number of human diseases, including prostate, colon and breast cancer (1, 2), pediatric acute lymphoblastic leukemia (3), and familial cylindromatosis (4). The advantage of inhibiting USPs lies in the potential specificity of therapeutic intervention that can lead to better efficacy and reduce nonspecific side effects. In a collaboration between the University of Delaware and the NIH Chemical Genomics Center, a high-throughput screen assay was developed to screen for USP1/UAF1 inhibitors (5). This assay was used to test the analogs that were synthesized based on SAR around the original hit. NIH Chemical Genomics Center [NCGC] NIH Molecular Libraries Probe Centers Network [MLPCN] MLPCN Grant: DA030552-01 Assay Submitter (PI): Zhihao Zhuang, University of Delaware 1. Priolo, C., et al. (2006) The isopeptidase USP2a protects human prostate cancer from apoptosis. Cancer Res 66, 8625-8632 2. Popov, N., et al. (2007) The ubiquitin-specific protease USP28 is required for MYC stability. Nat Cell Biol 9, 765-774 3. De Pitta, C., et al. (2005) A leukemia-enriched cDNA microarray platform identifies new transcripts with relevance to the biology of pediatric acute lymphoblastic leukemia. Haematologica 90, 890-898 4. Kovalenko, A., et al. (2003) The tumour suppressor CYLD negatively regulates NF-kappaB signalling by deubiquitination. Nature 424, 801-805 5. Chen, J., et al. (2011) Selective and cell-active inhibitors of the USP1/ UAF1 deubiquitinase complex reverse cisplatin resistance in non-small cell lung cancer cells. Chem Bio 18(11):1390-400.
3 microliters of reagents (buffer in columns 3 and 4 as negative control and 1nM USP1/UAF1 complex in columns 1, 2, and 5-48) are dispensed into Greiner black solid bottom 1536-well assay plates. Compounds are then transferred via Kalypsys pin tool equipped with 1536-pin array (10nl slotted pins, V&P Scientific, San Diego, CA). Following an incubation step of 15 min at room temperature, 1ul of Ub-Rho substrate (150nM final concentration) is added to initiate the reaction. The plates are immediately centrifuged at 1000 rpm for 15 seconds, and subsequently transferred to a ViewLux high-throughput CCD imager (PerkinElmer) wherein kinetic measurements of fluorescence are acquired using 480 nm excitation/540 nm emission filter set (6 reads every 60 seconds, see Table 1). All reagents are diluted in an assay buffer consisting of 50mM HEPES (pH 7.8), 0.5mM EDTA, 0.1 mg/ml BSA, 1mM TCEP, and 0.01% Tween-20.
Turning to `CC(=O)c1ccccc1-c1ncc(C)c(NCc2ccc(-c3cccnc3)cc2)n1`, the Potency was 7640 nM (active).

As for `Cc1cnc(-c2ccccc2C(C)C)nc1NCc1ccc(-c2ccnc(C(F)(F)F)c2)cc1`, the Potency was 383 nM (active).

As for `Cc1cccc(CNc2nc(-c3ccccc3C(C)C)ncc2C)c1`, the Potency is 136 nM (active).

As to `Cc1cnc(-c2ccccc2C(C)C)nc1NCc1ccc(C2CCCNC2)cc1` (stereo unspecified), the Potency is 7640 nM (active).

In the case of `Cc1cnc(-c2ccccc2C(C)C)nc1NCc1ccc(-c2cn[nH]n2)cc1`, the Potency is 242 nM (active).

For the compound `CC(Nc1nc(-c2ccccc2C(F)(F)F)nc2ccccc12)c1ccc(-c2ccncc2)cc1` (stereo unspecified), the Potency is 5410 nM (active).

Regarding `Cc1cnc(-c2ccccc2C2COC2)nc1NCC1CCN(c2cccnc2)CC1`, the Potency result was “inactive”.

As to `Cc1nc(NCc2ccc(-c3cccnc3)cc2)c2ccccc2n1`, the Potency entry is “inactive”.

With `FC(F)(F)c1cc(-c2ccc(CNc3nc(-c4ccccc4C(F)(F)F)nc4ccsc34)cc2)ccn1`, the Potency is 3410 nM (active).

As to `Cc1cnc(-c2ccccc2C(F)(F)F)nc1NCc1ccc(-c2cccnc2)cc1`, the Potency was 271 nM (active).

As to `Cc1ccc(-c2ccc(CNc3nc(-c4ccccc4C(C)C)nc4ccccc34)cc2)cn1`, the Potency was 136 nM (active).

Consider `Cc1cnc(-c2ccccc2C(F)F)nc1NCc1ccc(-n2ccnn2)cc1`, for which the Potency was 482 nM (active).

As to `CCc1ccccc1-c1nc(NCc2ccc(-c3cccnc3)cc2)c2ccccc2n1`, the Potency was 607 nM (active).

`Brc1ccccc1-c1nc(NCc2ccc(-c3cccnc3)cc2)c2ccccc2n1`: the Potency is 961 nM (active).

As for `FC(F)(F)c1ccccc1-c1nc(NCC#Cc2cccnc2)c2ccccc2n1`, the Potency is 4.82 µM (active) and 7.64 µM (active).

For `FC(F)(F)c1ccccc1-c1nc(NCc2ccc(-c3cccnc3)cc2)c2sccc2n1`, the Potency is 857 nM (active).

Regarding `Cc1ccccc1-c1nc(NCc2ccc(-c3cccnc3)cc2)c2ccccc2n1`, the Potency was 482 nM (active).

In the case of `Cc1cnc(-c2ccccc2C(C)C)nc1NCC1CCN(c2cccnc2)C1` (stereo unspecified), the Potency is 429 nM (active).

As for `FC(F)(F)c1ccccc1-c1nc(NCc2ccc(-c3cccnc3)cc2)c2ccccc2n1`, the Potency was 607 nM (active).

As for `Cc1ccc(-c2ccc(C(C)Nc3nc(-c4ccccc4C(C)C)ncc3C)cc2)cn1` (stereo unspecified), the Potency was 341 nM (active).

Turning to `Cc1cccc(C(CO)Nc2nc(-c3ccccc3C(C)C)ncc2C)c1` (stereo unspecified), the Potency was 1080 nM (active).

Regarding `FC(F)(F)c1cccc(-c2nc(NCc3ccc(-c4ccnc(C(F)(F)F)c4)cc3)c3ccccc3n2)c1`, the Potency entry is “inactive”.

In the case of `CC(C)c1ccccc1-c1nc(NCC2CCN(c3cccnc3)CC2)c2ccccc2n1`, the Potency is 85.7 nM (active).

`Fc1ccccc1-c1nc(NCc2ccc(-c3cccnc3)cc2)c2ccccc2n1`: the Potency was 3410 nM (active).

Regarding `CC(C)c1ccccc1-c1ncc(F)c(NCc2ccc(-c3ccn[nH]3)cc2)n1`, the Potency is 152 nM (active).

For `CC(C)c1ccccc1-c1nccc(NCc2ccc(-c3ccnc(C(F)(F)F)c3)cc2)n1`, the Potency was 764 nM (active).

In the case of `c1ccc(-c2nc(NCc3ccc(-c4cccnc4)cc3)c3ccccc3n2)cc1`, the Potency was 13600 nM (active).

Regarding `Cc1cnc(-c2ccccc2C(C)C)nc1NCC1CCN(C2COC2)CC1`, the Potency was 15200 nM (active).

Take `CC(C)c1ccccc1-c1nc2c(c(NCc3ccc(-c4cccnc4)cc3)n1)CCC2`: the Potency was 136 nM (active).

Turning to `Cc1cnc(-c2ccccc2C(C)C)nc1NCc1ccc(C(N)=O)cc1`, the Potency was 4290 nM (active).

`Cc1cnc(-c2ccccc2C(C)C)nc1NCc1cccnc1`: the Potency was 2150 nM (active).
